Results taken from PubChem BioAssay (NCATS).
Inconclusive results are not listed. Activity calls are given as the source filed them. Unless noted, calls come from the whole dose curve; as a rule, active = well fitted curve in the direction sought with a large enough effect; inconclusive = small, poorly fitted or top-dose-only effect, or another doubt; inactive = no such curve, though single readings can be large; an effect the other way counts as inactive or inconclusive.

Columns and labels:
[1] = target: Lysosomal acid glucosylceramidase (Homo sapiens) (UniProt P04062); assay: Glucocerebrosidase-p2 (AID 348; in the data active = potency below about 10 µM; note: potency is the fitted concentration of half-maximal effect); conditions: purified GBA, blue fluorogenic substrate, 40 min
Lysosomal acid glucosylceramidase (Homo sapiens), sequence (P04062 whole entry, looked up): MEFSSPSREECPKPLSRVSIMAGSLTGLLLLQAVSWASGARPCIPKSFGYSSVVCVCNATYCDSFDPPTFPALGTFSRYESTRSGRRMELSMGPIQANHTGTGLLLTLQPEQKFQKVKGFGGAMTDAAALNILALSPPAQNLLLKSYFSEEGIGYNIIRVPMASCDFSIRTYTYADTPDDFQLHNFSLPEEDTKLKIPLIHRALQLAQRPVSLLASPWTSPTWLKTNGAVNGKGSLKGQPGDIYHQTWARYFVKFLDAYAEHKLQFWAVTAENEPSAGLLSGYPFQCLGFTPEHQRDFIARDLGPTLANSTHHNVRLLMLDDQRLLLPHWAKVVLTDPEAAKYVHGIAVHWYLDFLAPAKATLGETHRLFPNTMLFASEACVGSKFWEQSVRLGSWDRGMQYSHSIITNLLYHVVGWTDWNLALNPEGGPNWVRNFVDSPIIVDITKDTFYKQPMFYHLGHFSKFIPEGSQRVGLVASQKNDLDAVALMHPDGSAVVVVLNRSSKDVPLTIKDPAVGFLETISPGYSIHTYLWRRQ
In short: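 Compounds titrated from 0.6 nM upwards against 0.2 nM enzyme in pH 5.9 citric acid/KH2PO4, taurocholate, tween-20; blue fluorogenic substrate 80 uM, 40 min room temperature, stopped and read Ex 365/Em 440 for AC50.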

[2] = target: Cytochrome P450 1A2 (Homo sapiens) (UniProt P05177); assay: p450-cyp1a2 (AID 410; calls by dose curve; note: potency is the fitted concentration of half-maximal effect); conditions: recombinant CYP1A2, luciferin-ME demethylation, luminescence; series mostly up to 57 µM
Cytochrome P450 1A2 (Homo sapiens), sequence (P05177 whole entry, looked up): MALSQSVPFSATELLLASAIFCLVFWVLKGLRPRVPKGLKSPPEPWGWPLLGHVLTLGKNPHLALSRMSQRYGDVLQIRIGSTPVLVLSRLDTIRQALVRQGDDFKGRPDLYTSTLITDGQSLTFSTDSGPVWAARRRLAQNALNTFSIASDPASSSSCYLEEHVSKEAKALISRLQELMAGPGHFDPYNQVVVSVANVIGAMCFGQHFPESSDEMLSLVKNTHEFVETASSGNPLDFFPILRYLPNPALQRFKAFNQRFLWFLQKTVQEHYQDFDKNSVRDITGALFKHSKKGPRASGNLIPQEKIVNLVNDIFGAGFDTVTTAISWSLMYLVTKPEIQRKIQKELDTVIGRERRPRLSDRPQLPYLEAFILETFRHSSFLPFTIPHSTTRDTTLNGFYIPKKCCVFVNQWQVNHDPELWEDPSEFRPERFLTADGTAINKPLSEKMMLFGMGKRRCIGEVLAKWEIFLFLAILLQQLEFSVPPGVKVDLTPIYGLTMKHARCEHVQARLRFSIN
In short: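 Inhibition was calculated relative to 57 uM furafylline (full inhibition). The reaction used human CYP1A2 at 20nM with Luciferin-ME at its Km, 100uM, driven by an NADPH-regenerating system for 60 min at room temperature.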

[3] = target: Glucocorticoid receptor (Homo sapiens) (UniProt P04150); assay: GR-GFP Redistribution (AID 450;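 active = compounds whose dose series gives a full or clear partial fitted curve of increased nuclear translocation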; note: potency is the fitted concentration of half-maximal effect); conditions: U2OS GR-GFP nuclear translocation, laser cytometry, 2 h
Glucocorticoid receptor (Homo sapiens), sequence (P04150 whole entry, looked up, the tested form may be a part): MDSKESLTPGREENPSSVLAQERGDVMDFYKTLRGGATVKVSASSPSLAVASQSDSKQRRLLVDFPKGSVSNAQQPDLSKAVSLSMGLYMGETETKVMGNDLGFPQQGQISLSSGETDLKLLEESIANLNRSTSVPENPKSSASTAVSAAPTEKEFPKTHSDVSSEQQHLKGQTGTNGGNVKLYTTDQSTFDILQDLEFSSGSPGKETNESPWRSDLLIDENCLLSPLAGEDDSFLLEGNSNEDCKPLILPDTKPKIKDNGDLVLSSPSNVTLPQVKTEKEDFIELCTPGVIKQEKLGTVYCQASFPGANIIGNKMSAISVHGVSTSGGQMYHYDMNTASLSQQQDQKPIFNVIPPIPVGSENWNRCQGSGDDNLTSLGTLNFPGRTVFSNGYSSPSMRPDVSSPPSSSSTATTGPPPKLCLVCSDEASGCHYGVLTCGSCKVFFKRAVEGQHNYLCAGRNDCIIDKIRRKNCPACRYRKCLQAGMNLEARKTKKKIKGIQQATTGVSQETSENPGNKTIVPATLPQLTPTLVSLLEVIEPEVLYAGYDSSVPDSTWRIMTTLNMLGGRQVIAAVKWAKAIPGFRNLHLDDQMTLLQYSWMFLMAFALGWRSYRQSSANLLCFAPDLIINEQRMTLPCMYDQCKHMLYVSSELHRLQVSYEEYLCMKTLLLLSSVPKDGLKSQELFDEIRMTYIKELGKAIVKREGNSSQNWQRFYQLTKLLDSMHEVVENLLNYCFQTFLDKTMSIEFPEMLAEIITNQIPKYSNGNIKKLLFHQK

[4] = target: Glucocorticoid receptor (Homo sapiens) (UniProt P04150); assay: GR-EFC Redistribution (AID 451; calls by dose curve; note: potency is the fitted concentration of half-maximal effect); conditions: CHO-K1 GR-EFC translocation, beta-gal luminescence, 2 h
In short: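 Translocation of GR-ED fusion to nuclear EA restores b-gal, read by luminescence after 1 h room-temperature detection. Engineered CHO-K1 biosensor cells, 1,000/well, exposed 2 h at 37 C to titrations up to 46 uM final.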

[5] = target: 3',5'-cyclic-AMP phosphodiesterase 4B (Homo sapiens) (UniProt Q07343); assay: qHTS Assay for Inhibitors of PDE-IV (AID 607; active = well fitted activation curve with a large enough effect in the main read-out, with a control signal flat, not every such curve was filed as active; note: % of control where 0% means no effect); conditions: HEK293 ACTOne CNG channel cells, membrane potential fluorescence; series mostly up to 22.9 µM
In short: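 Live HEK293 cells with a modified cyclic nucleotide-gated (CNG) channel report intracellular cAMP via membrane-potential dye fluorescence (ex 535/em 590 nm). Endogenous PDE-IV was targeted. Compounds were tested at up to 22.9 uM final; RO 20-1724 100 uM served as control.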

[6] = target: Cytochrome P450 3A4 (Homo sapiens) (UniProt P08684); assay: qHTS Assay for Activators of Cytochrome P450 3A4 (AID 885); conditions: recombinant CYP3A4, Luciferin-PPXE luminescence, 60 min; series mostly up to 57.1 µM; note: nearly all actives have a fitted effect of over 65% in size
Cytochrome P450 3A4 (Homo sapiens), sequence (P08684 whole entry, looked up): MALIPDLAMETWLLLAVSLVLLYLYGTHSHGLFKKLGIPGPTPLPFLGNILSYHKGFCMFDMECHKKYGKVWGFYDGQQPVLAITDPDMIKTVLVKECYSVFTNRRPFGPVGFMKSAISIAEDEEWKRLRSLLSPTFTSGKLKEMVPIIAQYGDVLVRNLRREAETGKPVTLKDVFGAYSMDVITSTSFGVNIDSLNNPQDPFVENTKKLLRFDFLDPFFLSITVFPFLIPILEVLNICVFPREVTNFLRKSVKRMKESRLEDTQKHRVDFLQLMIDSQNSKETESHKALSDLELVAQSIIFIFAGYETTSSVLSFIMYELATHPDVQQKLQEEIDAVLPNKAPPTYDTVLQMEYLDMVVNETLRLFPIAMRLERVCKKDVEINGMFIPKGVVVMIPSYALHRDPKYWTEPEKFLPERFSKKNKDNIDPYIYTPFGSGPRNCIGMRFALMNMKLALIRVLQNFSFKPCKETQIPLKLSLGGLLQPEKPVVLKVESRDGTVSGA
In short: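 Quantitative HTS format: compounds preincubated with 20nM human CYP3A4 and Luciferin-PPXE substrate at KM, reaction started by NADPH regeneration, stopped after 60 min, luciferase luminescence read 20 min later.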

[7] = qHTS Assay for Lipid Storage Modulators (AID 1519; calls by dose curve); conditions: Drosophila S3 cells, BODIPY lipid droplet/cell ratio, laser cytometry, cells loaded with oleic acid; for activity change, negative = inhibition: at 57.5 µM (top of the series)
In short: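 Cells seeded at 5,000 per well were treated with compounds over a concentration series and loaded with oleic acid (400 uM, as added). Lipid droplet fluorescence (488 nm excitation, 500-530 nm channel) was read by laser-scanning cytometry and normalized to 20 uM Triacsin C.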

[8] = target: Dual specificity protein kinase CLK4 (Homo sapiens) (UniProt Q9HAZ1); assay: qHTS Assay for Inhibitors of CDC-like Kinase 4 (Kinase-Glo Assay) (AID 1770); conditions: recombinant Clk4, Kinase-Glo ATP depletion luminescence; series mostly up to 66.7 µM; note: % is set by controls: 0 for no effect and ±100 for the full control effect; nearly all actives have a fitted effect of over 65% in size
Dual specificity protein kinase CLK4 (Homo sapiens), sequence (Q9HAZ1 whole entry, looked up): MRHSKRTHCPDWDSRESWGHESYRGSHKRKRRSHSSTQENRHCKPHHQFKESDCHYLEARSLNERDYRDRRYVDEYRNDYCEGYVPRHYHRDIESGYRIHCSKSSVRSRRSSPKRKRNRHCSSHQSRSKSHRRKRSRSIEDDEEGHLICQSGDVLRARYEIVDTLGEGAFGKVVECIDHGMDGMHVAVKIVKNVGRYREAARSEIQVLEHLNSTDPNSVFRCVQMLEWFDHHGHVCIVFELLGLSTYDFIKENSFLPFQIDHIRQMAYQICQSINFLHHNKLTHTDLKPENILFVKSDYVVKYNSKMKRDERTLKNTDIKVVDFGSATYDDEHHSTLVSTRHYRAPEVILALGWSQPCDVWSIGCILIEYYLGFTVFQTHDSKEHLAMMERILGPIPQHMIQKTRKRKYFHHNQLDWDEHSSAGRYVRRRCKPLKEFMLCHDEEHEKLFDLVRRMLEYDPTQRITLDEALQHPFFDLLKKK
In short: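 Luminescent ATP-depletion read-out (Kinase-Glo) after 4.5 h room-temperature reaction of Clk4 (25 nM final) with RS peptide (100 uM) and ATP (1 uM), pH 7.5 Tris buffer with MgCl2 and DTT.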

[9] = target: Dual specificity protein kinase CLK4 (Homo sapiens) (UniProt Q9HAZ1); assay: qHTS Assay for Inhibitors of CDC-like Kinase 4 (ADP-Glo Assay) (AID 1771); conditions: recombinant CLK4, ADP-Glo luminescence; series mostly up to 80 µM; note: % is set by controls: 0 for no effect and ±100 for the full control effect; nearly all actives have a fitted effect of over 70% in size
In short: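 Kinase reaction: Clk4 at 25 nM, RS repeat peptide substrate at 100 uM, ATP at 1 uM, 1 hr, room temperature. Product ADP detected as luciferase signal via ADP-Glo.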

[10] = target: Dual specificity protein kinase CLK4 (Homo sapiens) (UniProt Q9HAZ1); assay: qHTS Assay for Inhibitors of CDC-like Kinase 4 (ADP-FP Assay) (AID 1795); conditions: Transcreener ADP fluorescence polarization; series mostly up to 50 µM;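 note: recombinant human CLK4 phosphorylating RS repeat peptide at 1 µM ATP; % is set by controls: 0 for no effect and ±100 for the full control effect; nearly all actives have a fitted effect of over 60% in size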
In short: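 Kinase activity was measured as ADP production using Transcreener orange tracer (4 nM) and ADP antibody (1 ug/mL) fluorescence polarization, with ADP calculated from a calibration curve. The 1 h reaction contained 6.25 nM Clk4, 1 uM ATP and 100 uM RS peptide at pH 7.5 with Mg2+.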

[11] = target: Ubiquitin carboxyl-terminal hydrolase 1 (Homo sapiens) (UniProt O94782); assay: Inhibitors of USP1/UAF1: Pilot qHTS (AID 504865); conditions: purified USP1/UAF1, Ub-rhodamine cleavage fluorescence; series mostly up to 54.9 µM; note: nearly all actives have a fitted effect of over 35% in size; note: potency is the fitted concentration of half-maximal effect
Ubiquitin carboxyl-terminal hydrolase 1 (Homo sapiens), sequence (O94782 whole entry, looked up): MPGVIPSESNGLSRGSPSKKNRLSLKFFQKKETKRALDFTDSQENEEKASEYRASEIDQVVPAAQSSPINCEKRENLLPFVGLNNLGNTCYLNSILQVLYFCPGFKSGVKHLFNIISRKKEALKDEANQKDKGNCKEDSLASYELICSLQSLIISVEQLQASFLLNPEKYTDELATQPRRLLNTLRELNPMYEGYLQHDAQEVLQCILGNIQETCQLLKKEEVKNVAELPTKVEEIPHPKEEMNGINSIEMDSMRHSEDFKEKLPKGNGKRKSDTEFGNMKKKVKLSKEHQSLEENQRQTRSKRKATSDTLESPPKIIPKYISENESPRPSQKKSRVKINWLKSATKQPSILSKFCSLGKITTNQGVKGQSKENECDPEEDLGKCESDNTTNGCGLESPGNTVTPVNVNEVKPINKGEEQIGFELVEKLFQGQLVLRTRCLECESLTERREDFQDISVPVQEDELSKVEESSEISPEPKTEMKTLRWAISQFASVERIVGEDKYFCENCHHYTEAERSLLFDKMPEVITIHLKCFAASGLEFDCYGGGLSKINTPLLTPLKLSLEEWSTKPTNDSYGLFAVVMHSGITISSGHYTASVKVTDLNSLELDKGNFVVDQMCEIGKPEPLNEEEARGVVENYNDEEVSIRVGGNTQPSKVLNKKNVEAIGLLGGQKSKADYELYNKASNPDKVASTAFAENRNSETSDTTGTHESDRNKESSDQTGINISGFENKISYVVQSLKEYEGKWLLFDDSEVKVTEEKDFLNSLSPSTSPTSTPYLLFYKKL
In short: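 Deubiquitinase activity followed as kinetic rhodamine fluorescence release from 150 nM Ub-Rho. 1 nM USP1/UAF1 with compound, after 15 min room-temperature preincubation, in HEPES pH 7.8 buffer containing TCEP, EDTA, BSA and Tween-20.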

[12] = Primary qHTS for small molecule stabilizers of the endoplasmic reticulum resident proteome: Secreted ER Calcium Modulated Protein (SERCaMP) assay (AID 1508630); conditions: SH-SY5Y GLuc-SERCaMP (Gaussia luciferase released on ER calcium loss) secretion, thapsigargin, luminescence; series mostly up to 38.4 µM; note: % is set by controls: 0 for no effect and ±100 for the full control effect
In short: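 GLuc-SERCaMP-expressing SH-SY5Y cells, pretreated 16 h with compound, are challenged with thapsigargin to empty ER calcium stores; after 4 h, coelenterazine is added directly to the medium and luminescence is imaged.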

[13] = target: Rap guanine nucleotide exchange factor 3 (Homo sapiens) (UniProt O95398); assay: Confirmatory qHTS for agonist of cAMP-regulated guanine nucleotide exchange factor 3 (EPAC1) (AID 1645881); conditions: EPAC1 Rap1B BODIPY-GDP exchange fluorescence, 100% = cAMP control response; series mostly up to 154 µM;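 note: EPAC1 catalysed release of BODIPY-GDP from Rap1B seen as fluorescence loss; nearly all actives have a fitted effect of over 75% in size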
[14] = target: Rap guanine nucleotide exchange factor 4 (Homo sapiens) (UniProt Q8WZA2); assay: Confirmatory qHTS for antagonist of cAMP-regulated guanine nucleotide exchange factor 4 (EPAC2) (AID 1645885); conditions: EPAC2 Rap1B-BODIPY-GDP exchange fluorescence, biochemical; series mostly up to 114 µM; note: % is set by controls: 0 for no effect and ±100 for the full control effect; nearly all actives have a fitted effect of over 25% in size
Rap guanine nucleotide exchange factor 4 (Homo sapiens), sequence (Q8WZA2 whole entry, looked up): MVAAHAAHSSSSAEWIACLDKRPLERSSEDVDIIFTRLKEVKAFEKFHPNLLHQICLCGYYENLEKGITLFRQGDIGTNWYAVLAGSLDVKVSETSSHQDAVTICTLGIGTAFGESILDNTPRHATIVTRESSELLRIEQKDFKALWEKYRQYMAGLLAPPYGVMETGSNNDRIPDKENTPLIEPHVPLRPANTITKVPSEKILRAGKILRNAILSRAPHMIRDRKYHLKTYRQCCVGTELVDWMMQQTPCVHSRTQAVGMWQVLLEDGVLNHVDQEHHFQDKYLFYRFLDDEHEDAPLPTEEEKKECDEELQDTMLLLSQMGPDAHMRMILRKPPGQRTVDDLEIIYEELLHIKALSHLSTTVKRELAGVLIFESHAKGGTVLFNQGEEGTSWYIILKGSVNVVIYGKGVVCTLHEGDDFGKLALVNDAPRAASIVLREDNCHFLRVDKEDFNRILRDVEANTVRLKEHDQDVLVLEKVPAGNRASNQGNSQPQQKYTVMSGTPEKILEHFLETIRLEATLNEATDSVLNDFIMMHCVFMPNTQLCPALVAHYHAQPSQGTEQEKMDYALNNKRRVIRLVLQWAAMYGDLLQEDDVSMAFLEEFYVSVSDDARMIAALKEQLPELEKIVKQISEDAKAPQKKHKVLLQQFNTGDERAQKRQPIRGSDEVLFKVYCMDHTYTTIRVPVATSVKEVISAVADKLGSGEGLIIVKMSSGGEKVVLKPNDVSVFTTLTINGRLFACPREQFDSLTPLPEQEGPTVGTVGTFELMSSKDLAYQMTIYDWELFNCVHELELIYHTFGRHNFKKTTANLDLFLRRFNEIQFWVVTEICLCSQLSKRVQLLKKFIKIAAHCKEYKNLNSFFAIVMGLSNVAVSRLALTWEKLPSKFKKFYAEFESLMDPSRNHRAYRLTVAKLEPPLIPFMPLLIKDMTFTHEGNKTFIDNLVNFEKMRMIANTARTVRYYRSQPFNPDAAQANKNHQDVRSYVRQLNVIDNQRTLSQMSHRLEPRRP

[15] = AP1 Signaling Pathway (AID 357; active = well fitted curve in either direction with a large enough effect, not every such curve was filed as active;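 note: ME-180 reporter cells stimulated with EGF at its EC50 level; % is set by controls: 0 for no effect and ±100 for the full control effect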); conditions: ME-180 AP-1-bla reporter, EGF-induced, beta-lactamase ratio, 5 h; at 7.69 µM (top of the series) unless noted
In short: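 Read-out was the 460nm/530nm emission ratio (excitation 405nm) after CCF4 loading for 2.5 hours at room temperature. Cells carried an AP-1-driven beta-lactamase reporter, were stimulated with EC50 EGF plus compound for 5 hours, and AC50 values came from titrations.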

[16] = NFAT Signaling Pathway (AID 444; active = well fitted curve in either direction with a large enough effect, not every such curve was filed as active;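 note: carbachol stimulus at about its EC50 of 1 µM final; % is set by controls: 0 for no effect and ±100 for the full control effect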); conditions: Jurkat NFAT-bla M1, carbachol, beta-lactamase ratio, 5 h; at 7.69 µM (top of the series) unless noted
In short: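 Read-out: CCF4 FRET ratio (460 nm/530 nm) after 1 h RT dye loading, used for %activity and AC50 from titration series. Cells: Jurkat NFAT-β-lactamase/M1 line, treated with compound plus 1 uM carbachol for 5 h, 37 °C.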

[17] = Stat Signaling Pathway (AID 446; active = well fitted curve in either direction with a large enough effect, not every such curve was filed as active;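 note: ME-180 cervical cancer cells given 40 pM IL-6 alongside compound; SIE-controlled beta-lactamase reporter measured as 460/530 nm FRET emission ratio; % is set by controls: 0 for no effect and ±100 for the full control effect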); conditions: ME-180 (cervical carcinoma) SIE beta-lactamase reporter, IL-6 stimulated, 5 h; at 7.69 µM (top of the series) unless noted
In short: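 IL-6/STAT signaling read in ME-180 cells via an SIE beta-lactamase reporter. Stimulus was 40 pM IL-6 (its AC50) for 5 hrs, so both activation and inhibition register.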

[18] = target: Mitogen-activated protein kinase 10 (Mus musculus) (UniProt Q61831); assay: JNK3 AlphaScreen Assay (AID 530; active = well fitted curve in either direction with a large enough effect, not every such curve was filed as active); conditions: JNK3 lysate, c-Jun phosphorylation; series mostly up to 57.1 µM
In short: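 Room-temperature AlphaScreen kinase assay; pre-activated HepG2 lysate as JNK3 source, biotin-GST-cJun(1-79) substrate, 10 uM ATP, compound 15 min preincubation.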

[19] = target: Cytochrome P450 3A4 (Homo sapiens) (UniProt P08684); assay: qHTS Assay for Inhibitors and Substrates of Cytochrome P450 3A4 (AID 884); conditions: recombinant CYP3A4, Luciferin-PPXE luminescence; series mostly up to 57.1 µM; note: potency is the fitted concentration of half-maximal effect; nearly all actives have a fitted effect of over 50% in size
In short: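 20 nM human CYP3A4 with 25 uM Luciferin-PPXE (at KM) in 200 mM KPO4, preincubated 10 min with compound; NADPH regeneration started a 60 min RT reaction. Luciferin detected by luminescence, normalized to 57 uM ketoconazole as full inhibition.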

[20] = target: Rap guanine nucleotide exchange factor 4 (Homo sapiens) (UniProt Q8WZA2); assay: Confirmatory qHTS for agonist of cAMP-regulated guanine nucleotide exchange factor 4 (EPAC2) (AID 1645884); conditions: EPAC2 GEF activity, Rap1B-BODIPY-GDP fluorescence, percent relative to cAMP agonist control; series mostly up to 154 µM;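 note: nucleotide exchange releases bodipy-GDP from Rap1 and this lowers its fluorescence; % is set by controls: 0 for no effect and ±100 for the full control effect; nearly all actives have a fitted effect of over 65% in size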
[21] = measured here: cell count channel max response
[22] = measured here: lipid channel max response

COc1cccc(Cn2c(=O)c(-c3cn(C)c4ccccc34)nc3cnc(N4CCNCC4)nc32)c1
inactive: Potency [1] > 11.4 µM | Potency [3] > 9.22 µM | Potency [4] > 46 µM | Potency [5] | Potency [6] | activity change, negative = inhibition [7] 5.92% | Potency [8] | Potency [9] | Potency [10] | Potency [12] | outcome [13] | Potency [14]
active: Potency [2] 15.8 µM | Potency [11] 14.1 µM
13.9%: max response [7, 21]
20.8%: max response [7, 22]

CN(C)c1ncc2nc(-c3ccc(F)cc3)c(=O)n(Cc3cccs3)c2n1
28%: max response [7, 22]
active: Potency [2] 1 µM
26.1%: max response [7, 21]
inactive: Potency [1] > 11.4 µM | activity change, negative = inhibition [15] 14.3% | activity change, negative = inhibition [16] 5.02% | activity, negative = inhibition [17] -1.13% | Potency [3] > 9.22 µM | Potency [4] > 46 µM | activity change, negative = inhibition [7] 2.1% | Potency [8] | Potency [9] | Potency [10] | Potency [11] | Potency [12]

Cc1cccc(CNc2nc(-c3ccc4c(c3)OCO4)nc3ccccc23)c1
active: Potency [2] 0.631 µM | Potency [19] 0.398 µM
-19.2%: max response [7, 21]
-24.8%: max response [7, 22]
inactive: Potency [1] > 11.4 µM | activity, negative = inhibition [17] -19.3% | Potency [3] > 46 µM | Potency [4] > 46 µM | outcome [18] | Potency [6] | activity change, negative = inhibition [7] -7.8% | Potency [8] | Potency [9] | Potency [10] | Potency [11] | Potency [12] | outcome [13] | outcome [20]
